SMILES strings stand for the structures. Compounds without any hit were thinned out: in the full panel of roughly 79,000, 15% have a hit. Values without a mark were called inactive. Rule as the data show it: active = growth inhibition above about 70%; inactive = the rest.

The nature of the assay: NCI Yeast Anticancer Drug Screen. Data for the mlh1 rad18 strain (AID 175). Particulars: S. cerevisiae mlh1 rad18 strain growth inhibition; at 50.0 µM; hits give high values. A digest of the protocol: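 Growth inhibition of the yeast strain was measured after compound exposure and expressed relative to vehicle-treated controls. The strain carries defined defects in DNA damage repair.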
As for `CCC(c1ccc(N(CC)CC)cc1[N+](=O)[O-])c1ccc(N(CC)CC)cc1[N+](=O)[O-]`, the growth inhibition was 20.1%.
The result for `O=C1CC2(CCc3ccccc32)C(=O)N1CN1CCN(CCO)CC1` (stereo not given) reads 11.9%; that for `CC(C)CC(C)C`, 25.1%; that for `Nc1nc(Cl)cc(Nc2ccc3c(c2)CCC3)n1`, -20.4%.
On to `CC1N=C(SCC(=O)c2ccc(Cl)cc2)N2C(C)N=C(SCC(=O)c3ccc(Cl)cc3)N12` (stereo not given), for which the growth inhibition was 10.2%.
For the compound `COc1ccc(/C=N\O[Si](C)(C)C(C)(C)C)cc1O[Si](C)(C)C(C)(C)C`, the growth inhibition is 15.8%.
On to `CCOC(=O)/C(=C\c1c(C)[nH]c2ccccc12)P(=O)(OCC)OCC`, for which the growth inhibition is 11.5%.
As for `COC1(C2COc3cc(OCc4ccccc4)ccc3C2=O)C=C2OCOC2=CC1=O` (stereo not given), the growth inhibition was -4.75%.
The result for `CCNC1(C(=O)O)CCCCC1` reads -0.2%; that for `COC(=O)C(C)CC(C)C(=O)OC` (stereo not given), 16.4%; that for `CN(C)C=Nc1c(Br)cc(Br)c2nonc12`, -8.45%.
Regarding `c1ccc(C2=C(c3ccccc3)c3ccccc3C2)cc1`, the growth inhibition is -9.35%.
As for `C/C(=C\c1ccccc1)C(=O)c1c(C)cc(C)cc1C`, the growth inhibition was -11.8%.
`COc1ccc(Cl)cc1NC(=O)Oc1ccccc1C(N)=O`: the growth inhibition is 3.1%.
Consider `C=CCN=C1NC(=O)C(CC(=O)Nc2cccc(Cl)c2)S1` (stereo not given), for which the growth inhibition is -22.4%.
The result for `Cc1ccc2cccc(CCOC(=O)c3ccc([N+](=O)[O-])cc3)c2c1` reads 4.7%; that for `CCC(=O)Nc1cccc2ccccc12`, -3.1%; that for `CN(C)S(=O)(=O)C(CO)c1ccccc1` (stereo not given), 10.5%.
Turning to `Cc1occ(Br)c(=O)c1O`, the growth inhibition is 15.2%.
For `O=C1C=C2CCC(c3ccc(O)cc3)CC2CC1` (stereo not given), the growth inhibition is -8%.
As to `CC(C)C1c2ccccc2C(=O)C1C(N)=O` (stereo not given), the growth inhibition is -10.4%.
As to `Nc1nc2c(C(=O)NCc3cccs3)nnn2c2cccc(Cl)c12`, the growth inhibition was 7.05%.
As for `CC(Br)C(=O)c1ccc2ncccc2c1` (stereo not given), the growth inhibition is 12.8%.
Consider `OCC1CCCCCCC1`, for which the growth inhibition is -10.4%.
Turning to `COc1cccc(C(=O)NNC(=O)c2ccc3ccccc3c2)c1`, the growth inhibition is 7.95%.
Consider `C1CC2(CC3(C1)SCCS3)SCCS2`, for which the growth inhibition was 0.05%.
In the case of `Cc1cc(C)nc(Nc2nc3ccc([N+](=O)[O-])cc3[nH]2)n1`, the growth inhibition is -4.85%.
For `CC(=O)Oc1ccc(C(C)(C)C)cc1C` the value was -21.1%.
In the case of `CC(C)N(CCC#N)C(=S)Nc1cccc(C(F)(F)F)c1`, the growth inhibition is -2.85%.
For `O=C1OC(=Nc2ccccc2Cl)c2ccccc21`, the growth inhibition was 18.3%.
As to `C/C=C/C(=O)OC/C=C(\C)CCC=C(C)C`, the growth inhibition was -16.7%.
Consider `O=[N+]([O-])c1ccc(S(=O)(=O)N/N=C\c2cc([N+](=O)[O-])ccc2O)cc1`, for which the growth inhibition was 26.6%.
With `COc1ccc(/C=C/C(=O)C(C)(C)C)cc1OC`, the growth inhibition is 23.2%.
The result for `CSc1nc2c(c(=O)[nH]1)CC(=O)N2` reads -3.1%; that for `Cc1cc(C)cc(Cc2ccc3ccccc3c2)c1`, 8.45%.
On to `O=C(O)CCC(=O)NC(c1ccccc1)(c1ccccc1)c1ccccc1`, for which the growth inhibition is 3.1%.
For the compound `CN(/N=C/c1ccccn1)C1=NCCN1`, the growth inhibition was -21.4%.
For `COc1ccc(C2Oc3cc(OC)c(OC)cc3C2CCl)cc1OC` (stereo not given) the value was -35.2%; for `Cc1cccc(C)c1Nc1nc(C)c(C(=O)CC(=O)C(=O)Nc2c(C(C)C)cccc2C(C)C)s1`, 19.6%; for `O=C1c2cccc3cccc(c23)C(=O)N1CCCN(CCO)CCO`, 14.2%.

Values taken from PubChem BioAssay (NCI).
